# Rows were chosen to be rich in hits. Some 1.4% of all compounds tested hit in one or more screens of this group.
# HSV replic up = increases HSV replication in cells | AID 1956 | hit rate 0.005% among 220,000 | HSV replication augmentation in cells, fold increase | maximum fold increase; in the data active = maximum fold increase above about 1.5; inconclusive = no clear call, values can overlap the other calls; tested in PC3 cells
# Wee1 degr inh = inhibitors of human Wee1 degradation | P30291 | HeLa Luc-Wee1K328M stability, luciferase luminescence; 100% = proteasome inhibitor MG132 effect | reporter increase, % at 5 µM | hit rate 1.2% among 220,000 | AID 1321;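 active = activation above the mean of all tested compounds plus 3 SD, set per screening run, cut at about 8.8% in these data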;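 also: cells exposed to compound for 20 h before luminescence read; 0% = DMSO alone and 100% = MG132 at 30 µM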
# Target sequence (P30291 whole entry K328M): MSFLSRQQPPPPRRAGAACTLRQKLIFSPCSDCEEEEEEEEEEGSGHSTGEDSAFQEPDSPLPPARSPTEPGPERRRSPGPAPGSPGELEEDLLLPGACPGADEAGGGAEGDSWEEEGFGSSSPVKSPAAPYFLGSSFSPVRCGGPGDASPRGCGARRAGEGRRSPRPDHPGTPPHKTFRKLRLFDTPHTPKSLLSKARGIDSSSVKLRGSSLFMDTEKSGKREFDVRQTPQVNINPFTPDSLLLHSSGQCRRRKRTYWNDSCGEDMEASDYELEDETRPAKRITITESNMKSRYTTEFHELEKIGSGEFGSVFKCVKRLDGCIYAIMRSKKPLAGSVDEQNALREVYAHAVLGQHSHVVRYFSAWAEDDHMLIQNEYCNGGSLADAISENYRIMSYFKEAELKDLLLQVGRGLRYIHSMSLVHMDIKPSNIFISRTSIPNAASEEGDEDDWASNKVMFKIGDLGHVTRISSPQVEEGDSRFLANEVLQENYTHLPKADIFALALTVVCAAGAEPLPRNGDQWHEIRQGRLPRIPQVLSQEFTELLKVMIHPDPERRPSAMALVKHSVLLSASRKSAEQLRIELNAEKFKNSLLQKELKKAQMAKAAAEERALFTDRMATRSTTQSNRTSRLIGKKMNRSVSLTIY
# TNF death inh = TNF-alpha cell death inhibition in Jurkat FADD-/- cells. Jurkat FADD-/- TNF necroptosis rescue, ATP luminescence, 24 h; 0 = TNF only, 100 = no-TNF cells. activation (protection from cell death), % at 10 µM. hit rate 0.068% among 220,000;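 active = activation, meaning protection from cell death, of at least 50% relative to plate controls; inactive = activation below 50%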;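 also: necroptosis triggered by 40 ng/mL TNF-alpha added together with compound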
# V-ATPase pHluor = yeast V-ATPase proton transport regulation by pHLuorin | S. cerevisiae, pHLuorin cytosolic pH fluorescence | response, % at 10 µM | hit rate 0.37% among 350,000 | AID 504577; in the data active = response mostly above about 7.3%, no sharp cut-off; inactive = mostly below about 5.4%; also: actives read high
# L929 necroptosis = blocks zVAD induced death of L929 cells | L929 zVAD necroptosis rescue, ATP luminescence, 24 h; with zVAD 60 µM | viability rescue, % at 10 µM | hit rate 0.38% among 220,000 | AID 1377;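 active = activation, scaled between plate controls, above about 75%, limit read from the data; inactive = activation under that limit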;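 also: 0% = zVAD with DMSO and 100% = DMSO alone without zVAD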
# The depositor's hits bear a star; i = inactive; ? = inconclusive; nt = no result shown.
SMILES,HSV replic up,Wee1 degr inh,TNF death inh,V-ATPase pHluor,L929 necroptosis
CCS(=O)(=O)NCC(c1cccnc1)N1CCN(c2ccc(OC)cc2)CC1 (stereo not drawn),i,0.1,2.2,5.0,-0.5
NC(=O)c1ccc(N=Cc2ccc([N+](=O)[O-])s2)cc1,i,4.6,14.6,112.7*,-1.1
COc1cccc(NC(=O)CN(C)CC(=O)NC(C)c2ccccc2)c1 (stereo not drawn),i,8.9*,2.9,-2.5,-1.1
Cn1c(O)c(N=NC(=N)N)c2ccccc21,i,-2.3,3.3,2.7,1.8
O=C(Cc1n[nH]c(=O)c2ccccc12)OCC(=O)c1ccc(F)cc1,nt,nt,nt,-0.8,nt
Fc1ccc(N2CCN(c3ncnc4c3nnn4Cc3ccccc3Cl)CC2)cc1,i,4.6,-2.7,2.5,nt
O=c1[nH]nc(-c2ccc(F)cc2)cc1Cc1cccs1,i,2.1,3.3,-3.4,0.8
CCc1ccc(N(CC(=O)NC2CCCC2)C(=O)CCC(=O)Nc2ccccn2)cc1,nt,nt,nt,2.8,nt
Cc1ccc2nc(-c3ccsc3)c(NC3CCCC3)n2c1,i,10.2*,-0.4,-3.0,-0.4
O=C(CSc1nnc(-c2ccccc2)o1)NC1CCCCC1,i,3.8,0.1,1.1,0.7
Cc1ccc2nc(N/C(=N/S(=O)(=O)c3ccc(F)cc3F)c3ccccc3)sc2c1,i,9.0*,1.9,-0.5,1.2
NC(=O)c1c(NC(=O)CN2C(=O)NC(Cc3ccccc3)C2=O)sc2c1CCC2 (stereo not drawn),i,-0.5,1.9,2.7,-0.3
Cc1cc(C)c2c(NC(N)=S)n[nH]c2n1,i,-0.3,0.6,-0.4,2.6
O=C(NCc1cccnc1)c1cccc(S(=O)(=O)N2CCOCC2)c1,i,-1.0,0.7,15.3*,0.4
C=CCNC(=O)c1c(Cl)cnn1-c1ccc(C)cc1,i,9.2*,1.9,1.1,-0.1
Cc1sc(NC(=O)c2ccc(Cl)s2)c(C(N)=O)c1C,i,9.6*,2.4,1.4,-0.4
CC1=CN2C(=N)/C(=C/c3ccc([N+](=O)[O-])o3)C(=O)N=C2S1,?,0.2,-9.5,142.8*,0.7
COc1cc(/C=C(\C#N)C(=O)Nc2cccnc2)ccc1OC(C)C,nt,11.3*,0.3,2.1,0.7
COc1ccc(NS(=O)(=O)c2cc(C(=O)N3CCN(C/C=C/c4ccccc4)CC3)ccc2C)cc1,nt,nt,nt,-1.5,nt
CCn1c(CSCc2ccccc2)n[nH]c1=S,i,9.1*,-0.6,0.6,0.2
CCOC(=O)c1cc(CC)sc1/N=C/c1c(O)ccc2ccccc12,i,9.2*,-3.3,-1.7,1.8
CCCOc1ccc(N2C(=O)CC(NCCc3ccc(S(N)(=O)=O)cc3)C2=O)cc1 (stereo not drawn),i,9.7*,-0.2,-0.2,0.1
O=[N+]([O-])c1ccc(C(O)C23CN4CN(CN(C4)C2)C3)cc1 (stereo not drawn),i,1.7,-0.9,1.1,0.2
O=C(c1ccccc1)N1CCN(c2ccc([N+](=O)[O-])c(NCC3CCCO3)c2)CC1 (stereo not drawn),i,10.7*,-0.6,3.7,1.0
O=C(NC1c2ccccc2Oc2ccccc21)c1ccc([N+](=O)[O-])cc1,nt,nt,nt,-5.8,nt
SMILES,HSV replic up,Wee1 degr inh,TNF death inh,V-ATPase pHluor,L929 necroptosis
O=C(Nc1cccc2cccnc12)c1ccc(Br)o1,i,2.5,-5.2,0.2,76.4*
CCS(=O)(=O)NCC(c1cccnc1)N1CCN(c2ccccc2)CC1 (stereo not drawn),i,-1.8,1.5,20.6*,1.2
O=C(COc1ccc(Cl)cc1)NNC(=O)c1ccc2c(=O)n3c(nc2c1)CCC3,nt,nt,nt,0.6,nt
C[C@@H](C(=O)NCc1c(F)cccc1Cl)N1C(=O)N2CCc3c([nH]c4ccccc34)[C@@]2(C)C1=O,nt,nt,nt,-0.8,nt
Cc1ccc(CNC(=O)Nc2cccs2)cc1,i,9.1*,1.8,3.5,0.2
CCCCNCCCOc1ccc(C)cc1Br,i,3.5,4.7,-3.7,-0.1
O=C(NCC(=O)N1CCOCC1)c1ccc(Cl)c(Cl)c1,nt,nt,nt,2.3,nt
CN(C(=O)COC(=O)CN1C(=O)C2CC=CCC2C1=O)c1ccccc1 (stereo not drawn),nt,nt,nt,3.7,nt
CCC(=O)N1CCc2cc(Br)cc(S(=O)(=O)NCC3CCCO3)c21 (stereo not drawn),i,4.0,0.9,14.2*,0.6

# Screening results deposited in PubChem by several laboratories.
